The values that follow come from PubChem BioAssay (NCI).

The structures appear in SMILES notation. Several values for one entry are separate records, joined by “and”; a condition that tells them apart may be missing. Identical values can stand only once. This is part of a sample that, as a whole, favours compounds with a hit. Of some 83,000 tested, about 20% had one in any assay.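 Single-dose data. Exposure time 48 hours. Values below 10 considered active.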 Values without a mark were called inactive. Activity calls are given as the source filed them.

This assay deals with MDA-MB-468 breast. Nature of the assay: NCI-60 one-dose screen, 48 h (100 = growth as untreated, 0 = no growth, -100 = all killed). The note with it: 10 µM unless noted.
For the compound `COc1cc(/C=C/C(=O)N2CCN(C(=O)/C=C/c3cc(OC)c(OC)c(OC)c3)CC2)cc(OC)c1OC`, the growth is 102%.
For `C[C@]12C[C@H](O)[C@H]3[C@@H](CCC4=CC(=O)CC[C@@]43C)[C@@H]1CC[C@@H]2C(=O)CO`, the growth is 84.4%.
Take `COc1cc(/C=C2\CCC/C(=C\c3cc(CN4CCCCC4)c(O)c(OC)c3)C2=O)cc(CN2CCCCC2)c1O`: the growth is 80.4%.
Consider `CC(=O)c1ccc2oc(=O)n(Cc3ccc(C#N)cc3)c(=O)c2c1`, for which the growth is 108%.
On to `CCOC(=O)c1cc(-c2ccc([N+](=O)[O-])cc2)n(-c2ccc(C(=O)O)c(O)c2)c1C`, for which the growth was 58.8%.
In the case of `COc1cc2c(c(OC)c1OC)C(=O)CC(c1cccc(C(=O)Nc3cccc(Br)c3)c1)O2` (stereo not given), the growth was 71%.
To `CC(NC(=O)CCl)c1ccccc1` (stereo not given) belongs 89%; to `Cc1ccc(/C=C/c2nn3c(-c4ccco4)nnc3s2)cc1`, 116%; to `COC(=O)C(=Cc1ccccc1[N+](=O)[O-])C(=O)OC`, 20.2%.
On to `CC(C(=O)O)(C1CCCCC1)C1(O)CCCCC1` (stereo not given), for which the growth is 106%.
`COc1ccc(-c2cc(NC(=O)Nc3ccc(O)cc3)no2)cc1`: the growth was 80.5%.
As for `CCN(CC)c1ccc(/C=N\NC(=O)c2cccc(Nc3ccnc(C(F)(F)F)c3)c2)c(O)c1`, the growth was 24.6%.
In the case of `O=C(Nc1ccc(Cl)cc1)Oc1c(Cl)c(Cl)c(Cl)c(Cl)c1Cl`, the growth was 106%.
As to `CC1(C)CC2(C)CC(=O)C1C(C(=O)O)C2C(=O)O` (stereo not given), the growth is 114%.
On to `c1ccc(CSc2nnc3c4c5c(sc4nc(-c4cccnc4)n23)CCCCCC5)cc1`, for which the growth is 0.132% (active).
`CC(C)C1=NOC(=O)C1=Cc1cn(-c2cccnc2)nc1-c1ccccc1`: the growth is 108%.
Consider `CC(=O)c1c(Nc2ccc(F)c(F)c2F)[nH]c2c(F)cc(F)cc2c1=O`, for which the growth is -21.9% (active).
Turning to `Cc1c(C2=CCCCC2)c2ccccn2c1C(=O)c1cccc(S(=O)(=O)N2CCOCC2)c1`, the growth is 51.5%.
On to `CCc1cnc(=S)n(-c2ccccc2)c1`, for which the growth is 117%.
Take `CC(O)(CC(=O)CC(=O)c1ccccc1)c1ccccc1` (stereo not given): the growth was 94.9% and 101%.
Take `COc1c(/C(C)=N/N=c2sc(C(C)=O)nn2-c2ccc(Cl)cc2)c(Oc2ccccc2)c(OC)c2occc12`: the growth was 106% and 98.8%.
Turning to `COc1ccc(OC)c(/C=N/Nc2ncnc3c2c(C)nn3C)c1`, the growth was 106%.
With `CCOC(=O)C(C)(C#N)C1C=CCCC1` (stereo not given), the growth is 75.6%.
In the case of `Cc1ccc(-c2nc(C#N)c(S(=O)(=O)NCCO)o2)cc1` it was 37.1%; in that of `CC1=CC[C@@H]2C(C)(C)C(=O)CC[C@@]2(C)[C@@H]1COc1ccc2ccc(=O)oc2c1`, 43.1%.
